# Laboratory results reported in PubChem BioAssay AID2013 (Sanford-Burnham Center for Chemical Genomics, 2009).
# Hit rate of the full screen: of about 290,000 compounds, about 370 (0.13%) were called active.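 How the source made its calls: active means spots per cell inhibited over 60%, with over 100 cells counted and total cytoplasm intensity under 500,000; inconclusive means wells with under 100 cells, flagged as likely toxic; inactive means the rest.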 This excerpt belongs to a sample that is enriched for actives. Entries with a potency or affinity are not part of this list.
# Molecular target: G-protein coupled receptor 55 (Homo sapiens) (UniProt Q9Y2T6)
# Sequence (Q9Y2T6 whole entry, looked up): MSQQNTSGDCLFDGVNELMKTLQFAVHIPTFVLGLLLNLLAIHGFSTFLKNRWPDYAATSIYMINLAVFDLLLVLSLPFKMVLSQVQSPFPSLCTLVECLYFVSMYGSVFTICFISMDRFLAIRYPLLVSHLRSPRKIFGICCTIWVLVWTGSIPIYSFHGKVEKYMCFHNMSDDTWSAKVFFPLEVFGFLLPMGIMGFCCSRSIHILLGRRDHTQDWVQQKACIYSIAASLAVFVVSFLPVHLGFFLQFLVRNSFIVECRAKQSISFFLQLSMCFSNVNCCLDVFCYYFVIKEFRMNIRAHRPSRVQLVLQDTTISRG
# Assay: inhibition of LPI-stimulated GPR55 beta-arrestin translocation – imaging, U2OS, beta-arrestin-GFP, LPI agonist, primary screen (AID 2013);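 further: U2OS cells stably carrying GPR55 and arrestin-GFP stimulated by 5 µM LPI near EC80; imaged beta-arrestin-GFP aggregate spots per cell after agonist stimulation; plate controls were LPI-stimulated DMSO wells for no effect and DMSO wells without LPI for full effect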
# Conditions: LPI antagonism, at 10 µM, stronger effect = higher value
row,Compound,inhibition
1,O=c1[nH]c(=O)n(-c2ccccc2)c(O)c1/C=C1/C(c2ccccc2)=Nc2ccccc21,68.8% (active)
2,C=CCOc1ccc(CC2C(=O)N(C)C(=O)N(C)C2=O)cc1,11.7% (inactive)
3,Cc1ccccc1-n1c(O)c(/C=C2/C(c3ccccc3)=Nc3ccccc32)c(=O)[nH]c1=O,83% (active)
4,CCCc1nc2ccccc2c(=O)n1-c1ccc(OC)cc1,12.2% (inactive)
5,C#C[C@@]1(O)CCC2C3CCC4=C/C(=N/OCC(=O)NC(C(=O)NC(CC(C)C)C(=O)O)C(C)C)CC[C@]4(C)C3CC[C@@]21C (stereo not given in full),13.1% (inactive)
6,CN(Cc1ccccc1)C(=O)CN1CCCC1=O,-7.6% (inactive)
7,O=C1NC(=O)N(Cc2ccccc2)C(=O)/C1=C\c1ccco1,22.2% (inactive)
8,NNP(=O)(CC(=O)c1ccccc1)c1ccccc1 (stereo not given),-7% (inactive)
9,Cc1cc(OCC(=O)N[C@@H](Cc2ccccc2)C(=O)O)c2c3c(c(=O)oc2c1)CCC3,1.6% (inactive)
10,COC(=O)C1=Nc2ccccc2/C1=C\c1c(O)n(-c2ccc(Br)cc2)c(=O)[nH]c1=O,0.3% (inactive)
11,CC12CCC3C(CC=C4CC(O)CCC43C)C1C/C(=C\c1ccccc1F)C2=O (stereo not given),1.4% (inactive)
12,Cn1ncnc2c(=O)n(C)c(=O)nc1-2,79.3% (active)
13,COc1ccccc1-n1c(-c2ccccc2)nc2ccccc2c1=O,-1.7% (inactive)
14,CCOC(=O)c1cc(C(O)(C(=O)OC)C(F)(F)F)c(/N=C/N(C)C)o1 (stereo not given),14.3% (inactive)
15,Cc1cccc(-n2c(O)c(/C=C/C=Nc3ccccc3)c(=O)[nH]c2=O)c1,0.7% (inactive)
16,CC1=Nc2ccccc2/C1=C/c1c(O)n(C)c(=O)[nH]c1=O,1.1% (inactive)
17,O=c1[nH]c(=O)n(-c2ccccc2F)c(O)c1/C=C1\C=Nc2ccccc21,21.1% (inactive)
18,Oc1ccc(C(=C(Cl)Cl)c2ccc(O)cc2)cc1,94.8% (active)

row,Compound,inhibition
1,O=S(=O)(c1ccc(O)cc1)c1ccc(O)cc1,11% (inactive)
2,O=S(=O)(NC1CCCC1)OCC(Cl)(Cl)Cl,0.6% (inactive)
3,Cc1cccc(-n2c(O)c(/C=C3/C(c4ccccc4)=Nc4ccccc43)c(=O)[nH]c2=O)c1,74.4% (active)
4,CN1CCN(c2nc(N(C)C)oc(=O)c2C#N)CC1,2.9% (inactive)
5,CCc1cc(=O)oc2cc(OCC(=O)N3C[C@H]4C[C@@H](C3)c3cccc(=O)n3C4)c(Cl)cc12,-10.3% (inactive)
6,Cc1cc(C)nc(-n2c(C)nc3cc(Cl)ccc3c2=O)c1,14.5% (inactive)
7,O=C1NC(=O)N(CCc2ccc(F)cc2)C(=O)/C1=C/c1cccs1,84.1% (inactive)
8,Cc1nc2c(=O)n(C)c(=O)nc-2n(C)n1,23.5% (inactive)
9,CCn1nc(-c2ccccc2)nc2c(=O)n(C)c(=O)nc1-2,18.7% (inactive)
10,CC(=O)c1ccc2c(c1)C1C(Cl)C(Sc3ccccc3[N+](=O)[O-])CC1C(C(=O)O)N2 (stereo not given),21.4% (inactive)
11,COC(=O)C1=Nc2ccccc2/C1=C\c1c(O)n(-c2ccc(OC)cc2)c(=O)[nH]c1=O,-7.2% (inactive)
12,O=C(O)c1cccc2c1NC(C(=O)O)C1CC(Sc3ccccc3[N+](=O)[O-])C(Cl)C21 (stereo not given),17.5% (inactive)
13,CCOC(=O)C(O)(c1ccc(N(CC)C(=O)COc2ccccc2)cc1)C(F)(F)F (stereo not given),7.2% (inactive)
14,C/C(=N\Nc1ccccc1)c1c(O)[nH]c(=O)[nH]c1=O,-0.7% (inactive)
15,Cc1ccc2c(c1Cl)NC(C(=O)O)C1CC(Sc3ccccc3[N+](=O)[O-])C(Cl)C21 (stereo not given),70.4% (active)
16,O=c1[nH]c(=O)n(-c2cccc(F)c2)c(O)c1/C=C1\C=Nc2ccccc21,8.8% (inactive)
17,O=C1NC(=O)N(CCc2ccc(F)cc2)C(=O)/C1=C/c1ccco1,95.4% (active)
